Assay outcomes (PubChem BioAssay)
HEK293 tox: Cytotoxic Profiling in HEK 293 Cell Line of Diverse Libraries Using Quantitative High-Throughput Screening; HEK 293 viability, ATP luminescence (CellTiter-Glo), 48-72 h; Potency, µM (highest dose often 115 µM), for the others: at the top dose activity change, negative = cytotoxicity, hits mostly inhibitors; 94,000 tested, 6.6% active; AID 1345083, 2018; further: potency means the concentration at half of the fitted maximal effect; nearly all actives have a fitted effect of over 60% in size
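Cells seeded first (HEK 293, 250 cells/well), then compound added by pintool. Incubation ran 48 or 72 hr at 37 degree Celsius. CellTiter-Glo was added and luminescence imaged after 10 min at room temperature.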
HEK293 viab: GF-AFC viability counterscreen for inhibitors of alpha-synuclein gene (SNCA) expression | HEK-293-SNCA-luc viability, GF-AFC fluorescence, 24 h | Potency, µM (series often up to 57.1 µM), without a hit: at the top dose activity change, negative = cytotoxicity, usual class: cytotoxic | 150,000 tested, 0.12% active | AID 1671193, 2021;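 further: potency means the concentration at half of the fitted maximal effect; 0% = DMSO-treated cells and -100% = medium-only wells without cells; nearly all actives have a fitted effect of over 30% in size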
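HEK-293-SNCA-luc cells (1500/well) plated 24 h, then exposed 24 h to a dilution series; GF-AFC added 30 min at 37C, fluorescence 405/540 nm; normalised to medium-only and DMSO wells, Hill fit.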
3T3 cytotox: Cytotoxic Profiling in NIH 3T3 Cell Line of Diverse Libraries Using Quantitative High-Throughput Screening; NIH 3T3 viability, CellTiter-Glo ATP luminescence, 48-72 h; Potency, µM (titrated, usually from 96.7 µM), for the others: top-dose activity change, negative = cytotoxicity, hits mostly inhibitors; 94,000 tested, 4.3% active; further: potency means the concentration at half of the fitted maximal effect; nearly all actives have a fitted effect of over 55% in size
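Cytotoxicity is measured as loss of cellular ATP: NIH 3T3 cells (400/well) are exposed to compound for 48 or 72 hr at 37 °C, then CellTiter-Glo luminescence is imaged after 10 min at room temperature.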
Luciferase inh: Firefly luciferase inhibition profiling of diverse chemical library using quantitative high-throughput screening | purified P. pyralis luciferase, luminescence, biochemical | AID 1347043, 2019 | Potency, µM (highest dose often 115 µM), most hits filed as inhibitors | 76,000 tested, 2.5% active | Luciferin 4-monooxygenase (Photinus pyralis), P08659; further: potency means the concentration at half of the fitted maximal effect; nearly all actives have a fitted effect of over 65% in size
Target sequence (P08659 whole entry, looked up): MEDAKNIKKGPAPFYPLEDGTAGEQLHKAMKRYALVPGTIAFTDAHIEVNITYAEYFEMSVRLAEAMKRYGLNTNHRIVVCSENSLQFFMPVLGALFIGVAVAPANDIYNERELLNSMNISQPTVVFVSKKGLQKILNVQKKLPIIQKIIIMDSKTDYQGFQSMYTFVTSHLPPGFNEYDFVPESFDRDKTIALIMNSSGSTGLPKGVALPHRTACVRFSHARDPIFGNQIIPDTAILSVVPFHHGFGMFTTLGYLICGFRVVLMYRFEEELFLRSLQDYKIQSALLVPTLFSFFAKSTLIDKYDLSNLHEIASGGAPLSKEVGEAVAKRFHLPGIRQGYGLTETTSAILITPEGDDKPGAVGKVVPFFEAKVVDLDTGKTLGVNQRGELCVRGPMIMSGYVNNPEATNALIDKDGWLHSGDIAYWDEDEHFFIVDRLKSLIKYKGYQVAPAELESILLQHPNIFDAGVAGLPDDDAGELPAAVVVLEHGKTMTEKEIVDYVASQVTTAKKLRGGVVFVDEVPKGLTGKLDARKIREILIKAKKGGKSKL
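FLuc 10nM, D-luciferin 10uM, ATP 10uM, Mg acetate 10mM, Tris acetate pH 7.5, Tween/BSA; cpd qHTS; enzyme added last; CCD luminescence.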
SNCA expr inh: Primary qHTS assay for inhibitors of alpha-synuclein gene (SNCA) expression. HEK-293 SNCA-luciferase knock-in, luminescence, 24 h. Potency, µM (top dose mostly 57.2 µM), for inactives: at the top dose activity change, negative = inhibition, most hits filed as inhibitors. 140,000 tested, 0.17% active;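 further: potency means the concentration at half of the fitted maximal effect; plate controls were DMSO cells for no effect and cell-free wells for full effect; nearly all actives have a fitted effect of over 45% in size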
IP6K1 inhibitor: Primary qHTS assay for small molecule inhibitors of Inositol hexaphosphate kinase 1 (IP6K1) | IP6K1 kinase, ADP-Glo luminescence, 2 h; active compounds read low | AID 1645851, 2021 | activity change, % (series mostly up to about 58 µM) | 140,000 tested, 0.81% active; in the data active means activity change below about -25%
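ADP-Glo luminescence measures ADP made by human IP6K1 during a 2 h RT reaction with ATP/IP6 (mix at 1.3 mM/130 uM); top library doses 57.5 and 19.1 uM final.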
* hit, by the source's call; i = inactive; ? = inconclusive; . = no result shown; [ ] = another dose, or the depositor's remark. Compounds with a hit are over-represented: about 7.3% of the library has one in this group of screens. Unless noted, the call rests on the fitted dose curve; in most records, active means well fitted curve in the direction sought with a large enough effect; inconclusive means small, poorly fitted or top-dose-only effect, or another doubt; inactive means no such curve, though single readings can be large; an effect the other way counts as inactive or inconclusive. Unless noted, on the % scale 0 is the no-effect control and ±100 the full control effect.

SMILES	HEK293 tox	HEK293 viab	3T3 cytotox	Luciferase inh	SNCA expr inh	IP6K1 inhibitor
COc1ccc2c(c1)CN(CC=C(C)C)C(=O)CCN2CC(O)COC(C)(C)C (configuration not stated)	?	.	?	.	.	-4
NCc1ccc(-c2nc(C3CCOC3)nn2Cc2ccccc2)cc1 (configuration not stated)	i	-10%	-3%	i	?	7
Cc1cc(C)cc(NC(=O)c2sc3nc4n(c(=O)c3c2C)N=C(c2ccccc2)CS4)c1	.	9%	.	.	85%	1
CNC(=O)c1cc(C2CC2)nc2c1c(C1CCN(C(=O)c3ccc(F)cc3)C1)nn2C (configuration not stated)	-16%	.	-27%	.	.	0
CCOC(=O)c1cn(C2CN(S(=O)(=O)c3cccc(Cl)c3)C2)nn1	?	-6%	-9%	i	?	33
CC(=O)N1CCN(c2ccnc(-c3nnc(C)n3-c3ccccc3)c2)CC1	2%[172 µM]	10%[87.6 µM]	89µM*	i	33%[87.6 µM]	6
Cc1ncsc1C1N(C2CCN(Cc3cn(C)c4ccccc34)CC2)C(=O)C12CCCC2 (configuration not stated)	79µM*	-7%[12.5 µM]	-22%	i	15%	-8
CCOC(=O)c1cc2c(=O)n3ccccc3nc2n(Cc2ccco2)c1=NC(=O)c1c(F)cccc1Cl	.	?	.	.	?	-60*
CN1CC(=O)N(c2ccc(Cl)cc2)Cc2c(NCCCc3ccccc3)ncnc21	?	8%	32µM*	40µM*	124%	-8
O=C(Cn1ccn2nc(-c3ccccc3)c(CO)c2c1=O)Nc1cc(Cl)cc(Cl)c1	50µM*	7%	-24%	i	-18%	13
COc1ccc(-c2cnc3[nH]cc(CC(=O)NC4CCOCC4)c3c2)cc1	?	5%[87.6 µM]	25µM*	?	18%[87.6 µM]	-8
COCC(=O)N[C@H]1C[C@@H](c2nc(-c3ccc(F)cc3)no2)N(C)C1	-4%[172 µM]	-1%[87.6 µM]	-5%[174 µM]	i	10%[87.6 µM]	-12
CN(C)c1ccc(CN2CCC3(CC2)COc2ccccc2C(=O)N3)cc1	?	-12%	22µM*	i	-12%	11
Cc1nn2c(c1-c1ccccc1Oc1ccccc1)N(Cc1cccc(O)c1)CCC2	22µM*	?	14µM*	i	?	9
CCOC(=O)[C@H]1C[C@]2(CCCCN(CCOC)C2=O)N(C(C)=O)[C@H]1c1ccco1	32µM*	.	?	.	.	-4
COc1ccc(-c2cc(C[C@@H]3CC[C@@H]4OC(=O)NC[C@H]4O3)no2)cc1	100µM*	6%[87.6 µM]	?	?	91%[87.6 µM]	-1
Cc1ccccc1C(=O)N1CCCC1C(=O)N1CCC2(CC1)CC(=O)Nc1ccccc1O2 (configuration not stated)	0%	4%	-8%	.	11%	-17
Cc1cc(C(=O)N2CCC(Cc3ccc(COCc4ccncc4)cc3)CC2)n(C)n1	?	-4%	?	.	-25%	5
COc1cccc(N2C(=O)NC(=NC3CCCCC3)C23CCN(Cc2ccc(N(C)C)cc2)C3)c1 (configuration not stated)	-15%	-7%	-2%	.	-15%	-11
COc1ccc(CNC(=O)N2CCC(Cc3ncc(C)n3C3CC3)C2)cc1 (configuration not stated)	-17%	3%	-33%	.	-15%	22
O=C(Cc1ccccn1)NC1CCCN(CCn2nc3n(c2=O)CCCC3)C1 (configuration not stated)	-3%	.	-20%	.	.	7
Cc1c(C(=O)NCc2ccc(F)cc2)sc2nc(-c3ccc(F)cc3)cn12	.	-16%	.	.	-9%	7
CC(=O)N1CCC2(CC1)CC(CC(=O)Nc1cccc(F)c1)CCO2 (configuration not stated)	4%	-14%	-7%	.	8%	-7
COCCN1CCC(N2CCN(C(=O)c3ccc(F)cc3)CC2)C1=O (configuration not stated)	-6%	-1%	-1%	i	-25%	8
C#CCNC(=O)c1nc(-c2cccnc2)c2ccccn12	-23%[172 µM]	-22%[87.6 µM]	89µM*	i	3%[87.6 µM]	0
SMILES	HEK293 tox	HEK293 viab	3T3 cytotox	Luciferase inh	SNCA expr inh	IP6K1 inhibitor
CC(=O)Nc1ccccc1-c1c(C)nn2c1N(CCCc1ccccc1)CCC2	?	-26%[87.6 µM]	25µM*	i	?	15
O=C(NC1CCCCCC1)C1CCCN(c2ccnc3ccnn23)C1 (configuration not stated)	79µM*	-21%[87.6 µM]	?	.	30%[87.6 µM]	17
O=C(NCc1cccc(C(F)(F)F)c1)C1CCCN(Cc2cccc(-c3ccsc3)c2)C1 (configuration not stated)	32µM*	.	13µM*	.	.	10
COc1ccc(Cl)cc1-c1ccc2c(c1)C(=O)N1CCN(C(=O)C3CCCC3)C[C@H]1C(=O)N2	?	5%	?	i	14%	4
COCCNC(=O)C1CCCN(Cc2cccc(-c3ccsc3)c2)C1 (configuration not stated)	-27%	.	?	.	.	-11
COc1ncc(-c2n[nH]c3c2CC(=O)N(CCOc2ccccc2)C3)cn1	-47%[172 µM]	-5%[87.6 µM]	?	i	0%[87.6 µM]	9
O=[S+]([O-])(c1ccccc1)N1CCN(Cc2ccccc2-c2cccnc2)CC1	35µM*	-2%[12.5 µM]	?	.	35%	8
CCCCN1CCN(C(=O)C2CCCN(c3cnn(Cc4ccccc4)c(=O)c3)C2)CC1 (configuration not stated)	?	10%	-15%	i	26%	14
N#CC1C(=O)Nc2scc(-c3ccc(-c4ccccc4O)cc3)c2C1=O (configuration not stated)	.	-5%	.	.	.	-23
Cn1c(C(=O)N2CCn3nc(Cc4ccccc4)cc3C2)cc2ccccc21	?	-6%	?	i	-22%	-1
O=C(Cc1ccc(N(Cc2ccc(F)cc2)C(=O)c2ccco2)cc1)NCc1ccc(F)cc1	25µM*	-3%	40µM*	i	-5%	7
COc1ccc(C(=O)N2CCN3C(=O)c4cc(-c5ccc(Cl)cc5)ccc4NC(=O)[C@@H]3C2)cc1	32µM*	-23%	28µM*	i	?	-15
O=C(NCCc1cnc[nH]1)c1ccc(-c2ncc3cnc(-c4cccc(F)c4)cn23)cc1	89µM*	-16%[87.6 µM]	50µM*	i	-11%[87.6 µM]	-3
O=C(NCC(F)F)C1CCCN(Cc2cccc(-c3ccsc3)c2)C1 (configuration not stated)	?	.	?	.	.	14
CC1=C[C@@H](CNCCN2CCOCC2)[C@H](C(C)C)C[C@H]1Cc1nnc(-c2ccc(C)cc2)o1	40µM*	?	35µM*	i	-12%	17
Cc1nn(C)c2nc(-c3ccccn3)nc(N3CCC4(CC3)COC(=O)O4)c12	-10%	-7%	-4%	i	11%	20
